Laboratory results as given in PubChem BioAssay (Tox21).
Results filed as inconclusive are left out. A number with no mark means an inactive call. Calls follow the shape of the full dose curve.

target: 5-hydroxytryptamine receptor 2A (Homo sapiens) (UniProt P28223); assay: 5-hydroxytryptamine receptor 2A (HTR2A) small molecule agonists, cell-based qHTS assay (AID 1963587); settings: HTR2A-CHO cells, calcium flux fluorescence, agonist mode; series mostly up to 76.8 µM; activation: at the top concentration; also: nearly all actives have a fitted effect of over 30% in size
Sequence (P28223 whole entry, looked up): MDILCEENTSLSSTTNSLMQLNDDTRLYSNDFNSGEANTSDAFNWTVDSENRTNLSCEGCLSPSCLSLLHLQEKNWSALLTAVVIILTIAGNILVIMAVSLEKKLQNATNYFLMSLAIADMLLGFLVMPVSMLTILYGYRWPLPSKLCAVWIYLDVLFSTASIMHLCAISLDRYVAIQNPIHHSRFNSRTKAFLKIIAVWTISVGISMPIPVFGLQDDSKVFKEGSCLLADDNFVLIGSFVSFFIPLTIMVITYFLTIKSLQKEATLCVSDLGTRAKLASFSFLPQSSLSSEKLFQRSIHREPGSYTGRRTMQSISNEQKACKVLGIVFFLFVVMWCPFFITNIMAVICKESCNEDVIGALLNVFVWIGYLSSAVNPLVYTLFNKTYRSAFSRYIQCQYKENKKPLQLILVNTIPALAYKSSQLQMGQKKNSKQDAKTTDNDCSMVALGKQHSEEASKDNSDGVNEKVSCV
Procedure, shortened: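 Kinetic calcium-flux fluorescence (2 min, 1 sec intervals) after compound addition in agonist mode. HTR2A-CHO cells were cultured 18 h, then dye-loaded 1 h at 37 C.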
% is scaled to controls: 0 for no effect and ±100 for the full control effect.

Compound	activation
Nc1ccccc1Nc1ccccc1	-1.38%
CC(=O)c1ccc2c(c1)Cc1ccccc1-2	-0.377%
C=CCc1cc(S(=O)(=O)c2ccc(O)c(CC=C)c2)ccc1O	2.1%
CCCCOc1ccc(CC(=O)NO)cc1	-1.72% [at 35.6 µM]
CC(C)=CC=O	0.314%
CCC(C)(C)OC	-1.44%
CC(=O)CCC1=C(C)CCCC1(C)C	4.39%
CCCCCC(C)O (stereo not given)	-1.44%
CC(C)(C)C(O)/C=C/c1ccc2c(c1)OCO2 (stereo not given)	-3.98% [at 35.6 µM]
C=C(C)C(=O)OCc1ccccc1	-1.19%
O=C(Cl)c1cccc([N+](=O)[O-])c1	0.406%
CN1CC(=O)N2[C@H](c3ccc4c(c3)OCO4)c3[nH]c4ccccc4c3C[C@@H]2C1=O	5.45% [at 35.6 µM]
CCCc1nc(C)c2c(=O)[nH]c(-c3cc(S(=O)(=O)N4CCN(CC)CC4)ccc3OCC)nn12	-0.685% [at 35.6 µM]
Cc1ccc(OC(=O)CC(C)C)cc1	-5.6%
C=C(C)C(=O)OCCOCCOC(=O)C(=C)C	-2.69%
O=C(Nc1cccc(Cl)c1)OCC#CCCl	-0.706%
CCNC(=O)NCc1cccc(Cl)c1	-2.25% [at 35.6 µM]
O=C1CCCCCO1	3.07%
CCOC(=O)CC(=O)c1ccccc1	-6.1%
CO/N=C(/C(=O)N[C@@H]1C(=O)N2C(C(=O)[O-])=C(C[n+]3ccn4ncccc43)CS[C@H]12)c1nsc(N)n1	-0.0564% [at 35.6 µM]
O=C1CCCCC1C1CCCCC1 (stereo not given)	3.76%
N#Cc1ccccc1O	-2.51%
O=C1NCC2(CCN(CCc3ccccc3)CC2)O1	-0.378% [at 35.6 µM]
CN(C)C(=O)Nc1ccccc1	-0.103%
Nc1ccc(Oc2ccc(N)c(N)c2)cc1	7.97%
CC(C)COC(=O)CCCCC(=O)OCC(C)C	2.5%

target: Muscarinic acetylcholine receptor M1 (Homo sapiens) (UniProt P11229); assay: Cholinergic receptor muscarinic 1 (CHRM1) small molecule antagonists, cell-based qHTS assay (AID 1963588); settings: CHRM1-CHO antagonist mode, calcium flux fluorescence; series mostly up to 61.5 µM; activity, negative = inhibition: at the top concentration; also: nearly all actives have a fitted effect of over 40% in size
Sequence (P11229 whole entry, looked up): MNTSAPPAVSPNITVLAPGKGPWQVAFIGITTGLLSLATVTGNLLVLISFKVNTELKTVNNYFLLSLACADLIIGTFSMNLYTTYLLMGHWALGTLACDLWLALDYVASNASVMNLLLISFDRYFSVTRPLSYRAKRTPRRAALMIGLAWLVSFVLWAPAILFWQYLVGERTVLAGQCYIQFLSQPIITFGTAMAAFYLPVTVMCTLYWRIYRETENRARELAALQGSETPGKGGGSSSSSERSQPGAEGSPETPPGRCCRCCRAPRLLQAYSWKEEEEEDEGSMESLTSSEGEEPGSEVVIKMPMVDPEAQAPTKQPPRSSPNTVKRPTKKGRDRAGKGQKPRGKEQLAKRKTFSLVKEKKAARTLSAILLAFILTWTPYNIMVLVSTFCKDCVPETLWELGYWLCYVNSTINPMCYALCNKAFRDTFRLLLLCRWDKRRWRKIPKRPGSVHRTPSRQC
Procedure, shortened: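 Compounds were tested at 15 concentrations in three independent runs. Dye-loaded CHRM1-CHO cells were exposed 5 min at room temperature before stimulation by acetylcholine added at 50nM. Intracellular calcium was read kinetically on FDSS for 3 min.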

Compound	activity, negative = inhibition
Nc1ccccc1Nc1ccccc1	3.62%
CC(=O)c1ccc2c(c1)Cc1ccccc1-2	-4.04%
C=CCc1cc(S(=O)(=O)c2ccc(O)c(CC=C)c2)ccc1O	1.42%
CCCCOc1ccc(CC(=O)NO)cc1	15.2% [at 28.3 µM]
CC(C)=CC=O	5.66%
CCC(C)(C)OC	3.04%
CC(=O)CCC1=C(C)CCCC1(C)C	6.07%
CCCCCC(C)O (stereo not given)	-0.55%
CC(C)(C)C(O)/C=C/c1ccc2c(c1)OCO2 (stereo not given)	9.07% [at 28.3 µM]
C=C(C)C(=O)OCc1ccccc1	9.54%
O=C(Cl)c1cccc([N+](=O)[O-])c1	3.01%
CN1CC(=O)N2[C@H](c3ccc4c(c3)OCO4)c3[nH]c4ccccc4c3C[C@@H]2C1=O	-13% [at 28.3 µM]
CCCc1nc(C)c2c(=O)[nH]c(-c3cc(S(=O)(=O)N4CCN(CC)CC4)ccc3OCC)nn12	3.44% [at 28.3 µM]
Cc1ccc(OC(=O)CC(C)C)cc1	4.36%
O=C(Nc1cccc(Cl)c1)OCC#CCCl	-11.5%
CCNC(=O)NCc1cccc(Cl)c1	7.91% [at 28.3 µM]
O=C1CCCCCO1	7.25%
CCOC(=O)CC(=O)c1ccccc1	6.44%
CO/N=C(/C(=O)N[C@@H]1C(=O)N2C(C(=O)[O-])=C(C[n+]3ccn4ncccc43)CS[C@H]12)c1nsc(N)n1	-2.07% [at 28.3 µM]
N#Cc1ccccc1O	11.5%
O=C1NCC2(CCN(CCc3ccccc3)CC2)O1	-22.7% [at 28.3 µM]
CN(C)C(=O)Nc1ccccc1	1.52%
Nc1ccc(Oc2ccc(N)c(N)c2)cc1	-29.4%
CC(C)COC(=O)CCCCC(=O)OCC(C)C	10.8%
